Shown are actives, neighbours in structure and some others; about 7.3% of the full set was active somewhere.
FLuc modulator: qHTS profiling assay for firefly luciferase inhibitor/activator using purifed enzyme and Km concentrations of substrates (counterscreen for miR-21 project); Luciferin 4-monooxygenase (Photinus pyralis), P08659; purified FLuc, Km substrates, luminescence inhibition; Potency, µM (titrated, usually from 57.5 µM), inactives show at the highest dose activity change, negative = inhibition, most hits filed as inhibitors; 6.9% of 360,000 active; AID 588342, 2011;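 further: plate controls were vehicle for no effect and reference inhibitor for full effect; nearly all actives have a fitted effect of over 55% in size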
Target sequence (P08659 whole entry, looked up): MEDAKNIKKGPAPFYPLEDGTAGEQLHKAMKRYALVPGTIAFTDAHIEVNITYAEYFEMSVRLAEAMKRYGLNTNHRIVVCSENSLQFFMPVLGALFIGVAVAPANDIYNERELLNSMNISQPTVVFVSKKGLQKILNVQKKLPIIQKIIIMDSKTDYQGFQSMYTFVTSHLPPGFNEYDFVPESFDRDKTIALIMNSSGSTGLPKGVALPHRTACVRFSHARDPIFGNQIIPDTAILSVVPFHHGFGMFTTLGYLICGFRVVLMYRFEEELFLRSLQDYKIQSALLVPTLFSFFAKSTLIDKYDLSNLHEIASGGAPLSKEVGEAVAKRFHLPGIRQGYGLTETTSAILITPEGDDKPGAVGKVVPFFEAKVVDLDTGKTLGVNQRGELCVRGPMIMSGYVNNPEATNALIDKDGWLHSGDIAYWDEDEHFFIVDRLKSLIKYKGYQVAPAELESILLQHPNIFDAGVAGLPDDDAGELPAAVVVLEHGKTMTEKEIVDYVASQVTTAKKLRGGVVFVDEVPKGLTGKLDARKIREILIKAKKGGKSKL
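Purified P. pyralis luciferase, 10 nM final, with Km-level 10 uM D-luciferin and 10 uM ATP in 50 mM Tris acetate pH 7.5, 10 mM Mg acetate, 0.01% Tween-20, 0.05% BSA; 6-point qHTS titration about 60 µM downward; luminescence read.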
ELG1 genotoxic: qHTS screen for small molecules that induce genotoxicity in human embryonic kidney (HEK293T) cells expressing luciferase-tagged ELG1 | HEK293T ELG1-luciferase reporter, luminescence, 16 h | Potency, µM (top dose mostly 46 µM), without a hit: top-dose activity change, positive = activation, actives largely listed as activators | 1.3% of 330,000 active; further: % of control where 0% means no effect; nearly all actives have a fitted effect of over 60% in size
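Genotoxic stress is detected as increased luminescence from luciferase-tagged ELG1 in HEK293T cells, measured with ONE-Glo after a 16 hr treatment at 37 °C.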
Rab9 promoter act: qHTS Assay for Rab9 Promoter Activators | 2.8% of 320,000 active | Potency, µM (series often up to 9.22 µM), for inactives: at the top dose activation, negative = inhibition, hits mostly activators | AID 485297, 2010 | Huh7 Rab9 promoter-luciferase reporter, luminescence, 24 h; further: % of control where 0% means no effect; nearly all actives have a fitted effect of over 60% in size
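Cells were plated at 1500 per well in reduced-serum medium with 10% FBS and left 2 h. Compound in DMSO was then added for 24 h at 37 °C. Reporter signal was read by luminescence after 10 min with luciferase detection reagent.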
NPC1 promoter act: qHTS Assay for NPC1 Promoter Activators; Huh7 NPC1 promoter luciferase reporter, 24 h; Potency, µM (highest dose often 9.22 µM), for inactives: top-dose activation, most hits filed as activators; 2.4% of 320,000 active; AID 485313, 2010; further: % of control where 0% means no effect; nearly all actives have a fitted effect of over 60% in size
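Huh7 cells stably carrying NPC1 promoter–luciferase, plated in Opti-MEM with 10% FBS for 2 h, were exposed to compound in DMSO for 24 h at 37 °C; luciferase reagent was added for 10 min and luminescence read.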
Luc counter: Counterscreen for Luciferase (Kinase-Glo TM) Inhibition. Kinase-Glo luciferase, ATP luminescence, 8 min. 0.28% of 200,000 active. Potency, µM (series often up to 38.3 µM), for the others: top-dose activity change, negative = inhibition, most hits filed as inhibitors. AID 1379, 2008. Luciferin 4-monooxygenase (Photuris pensylvanica), Q27757; further: on the % scale 0 is the no-effect control and ±100 the full control effect; nearly all actives have a fitted effect of over 60% in size
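Light output from Kinase-Glo luciferase with luciferin and 10 uM ATP in 50 mM imidazole pH 7.2, KCl, MgCl2, Tween 20, BSA; compound pin-delivered, 8-min ambient incubation, then luminescence read.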
SMN2 splice enh: qHTS Assay for Enhancers of SMN2 Splice Variant Expression; HEK293 SMN2-luciferase splicing reporter, luminescence, 30-36 h; Potency, µM (series often up to 46.1 µM), inactives show at the top dose activity change, positive = activation, most hits filed as activators; 2.8% of 210,000 active; further: % of control where 0% means no effect; nearly all actives have a fitted effect of over 55% in size
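HEK293 cells carry an SMN2 minigene-luciferase reporter in which exon 7 inclusion puts luciferase in frame. Cells were seeded at 2000 cells/well, attached for 10-12 hours, then exposed to compounds for 30-36 hours at 37C before ONE-Glo luminescence.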
* = called active by the depositor; [ ] = remark or other dose. The call rests on the fitted dose curve; in most records, active means well fitted curve in the direction sought with a large enough effect; inconclusive means small, poorly fitted or top-dose-only effect, or another doubt; inactive means no such curve, though single readings can be large; an effect the other way counts as inactive or inconclusive. Potency means the concentration at half of the fitted maximal effect.

Screening O=C(Nc1nnc(-c2ccccc2F)s1)c1cccnc1 returned FLuc modulator 9.5µM*, ELG1 genotoxic inconclusive, Rab9 promoter act 2µM*, NPC1 promoter act 2.2µM*, Luc counter 2% and SMN2 splice enh inconclusive.
For Cc1ccc(/C(N)=N/OC(=O)N2CCOCC2)cc1 the results were FLuc modulator inconclusive, ELG1 genotoxic 2%, Rab9 promoter act 21%, NPC1 promoter act 18%, Luc counter 5% and SMN2 splice enh -23%.
CCN(CC)c1ccc(N=C2C(=O)Nc3ccccc32)cc1 was read as FLuc modulator 6.7µM*, ELG1 genotoxic -9%, Rab9 promoter act 6% and NPC1 promoter act 1%.
Screening O=C(Cc1ccccc1)Nc1ccc(SC(F)F)cc1 returned FLuc modulator 17µM*, ELG1 genotoxic 12%, Rab9 promoter act 3.2µM*, NPC1 promoter act 4µM*, Luc counter -2% and SMN2 splice enh 11µM*.
c1ccc2nc(-c3nccs3)ccc2c1 was read as FLuc modulator 13µM*, ELG1 genotoxic inconclusive, Rab9 promoter act inconclusive, NPC1 promoter act 24%, Luc counter -3% and SMN2 splice enh 17%.
For CC(=O)Nc1cc(C(=O)NCc2ccc(F)cc2)ccc1Sc1ccc(C)cc1 the results were FLuc modulator -1%.
`COc1ccc(-c2ccc(=O)n(CC(=O)NCCc3ccccc3)n2)cc1` gave FLuc modulator -9%.
`C=CCN=c1scc(-c2ccccc2)n1/N=C/c1ccccn1` gave FLuc modulator 2.4µM*, ELG1 genotoxic inconclusive, Rab9 promoter act 1.3µM*, NPC1 promoter act 2µM*, Luc counter -1% and SMN2 splice enh 4.5µM*.
Screening Cc1ccccc1-c1nnc(-c2ccccc2)o1 returned FLuc modulator 6.7µM*, ELG1 genotoxic 9.2µM*, Rab9 promoter act 3.2µM*, NPC1 promoter act inconclusive, Luc counter inconclusive and SMN2 splice enh 13µM*.
CCOc1ccc(C(=O)NCCc2csc(-c3cccc(C)c3)n2)cc1 was read as FLuc modulator 17µM*.
`Cc1ccccc1OCC(=O)Nc1cccc(C(=O)O)c1` gave FLuc modulator 0.095µM*, ELG1 genotoxic -15%, Rab9 promoter act inconclusive, NPC1 promoter act inconclusive, Luc counter 0% and SMN2 splice enh 1.6µM*.
`COc1ccc(Cl)cc1NC(=O)CN1C(=O)CSc2ccc(S(=O)(=O)N3CCCC3)cc21` gave FLuc modulator -8%.
Screening Clc1ccc(OCc2cc(-c3ccccc3)no2)cc1Cl returned FLuc modulator inconclusive, ELG1 genotoxic 12%, Rab9 promoter act 24%, NPC1 promoter act 14%, Luc counter 1% and SMN2 splice enh 24%.
For COC(=O)Cn1c(O)c(N=NC(=O)c2ccc3c(c2)OCO3)c2ccccc21 the results were FLuc modulator 0.95µM*, ELG1 genotoxic 9%, Rab9 promoter act 30%, NPC1 promoter act inconclusive and Luc counter -13%.
`O=C(CSC1=Nc2ccccc2C2=NC(Cc3ccccc3)C(=O)N12)Nc1cccc(Cl)c1` (stereo unspecified) gave FLuc modulator 1%.
`COc1ccc(-c2cc(C(=O)N3CCCC(C(F)(F)F)C3)c3ccccc3n2)cc1` (stereo unspecified) gave FLuc modulator 6µM*, ELG1 genotoxic -6%, Rab9 promoter act -7% and NPC1 promoter act -1%.
Screening O=C(c1ccccc1)c1cc(F)c(N2CCOCC2)cc1Cl returned FLuc modulator inconclusive, ELG1 genotoxic -6%, Rab9 promoter act 0%, NPC1 promoter act 0%, Luc counter -1% and SMN2 splice enh -10%.
`Cc1cc(C)nc(Nc2ccc(F)cc2)n1` gave FLuc modulator 1%, ELG1 genotoxic 9%, Rab9 promoter act -3% and NPC1 promoter act -4%.
O=c1cc(-c2ccccc2)oc2ccc(O)cc12 was read as FLuc modulator 9.5µM*, ELG1 genotoxic 21µM*, Rab9 promoter act 4µM* and NPC1 promoter act 2.8µM*.
`Cc1ccc(C(=O)NC2CCN(Cc3ccccc3)CC2)cc1S(=O)(=O)N1CCOCC1` gave FLuc modulator -2%, ELG1 genotoxic 18µM*, Rab9 promoter act -14% and NPC1 promoter act -5%.
For Cc1ccc2c(c1)c(=O)c(C(=O)c1ccncc1)cn2CC(=O)Nc1c(C)cccc1C the results were FLuc modulator 3%.
For COc1ccccc1C(=O)NCc1nnnn1-c1ccc(C)c(C)c1 the results were FLuc modulator -8%.
Screening CCOC(=O)c1ccc(CN(Cc2ccc(F)cc2)S(=O)(=O)c2cc(C(=O)Nc3ccccc3CC)ccc2F)cc1 returned FLuc modulator -3%.
For CN(c1ccc(C(=O)NCCc2ccccc2)cc1)S(C)(=O)=O the results were FLuc modulator 5.4µM*, ELG1 genotoxic 1.6µM*, Rab9 promoter act 0.63µM*, NPC1 promoter act 1.4µM*, Luc counter -13% and SMN2 splice enh 14µM*.
For Oc1ccccc1-c1nc2cnccn2c1Nc1ccc2c(c1)OCCO2 the results were FLuc modulator inconclusive, ELG1 genotoxic 3%, Rab9 promoter act 0%, NPC1 promoter act -3%, Luc counter -5% and SMN2 splice enh 17%.
Nc1nn(-c2ccccc2)c(N)c1N=Nc1ccccc1 was read as FLuc modulator 3µM*, ELG1 genotoxic 15µM*, Rab9 promoter act inconclusive, NPC1 promoter act inconclusive, Luc counter 1% and SMN2 splice enh 8.9µM*.
COc1cccc(C(=O)Nc2ccccc2NC(=O)c2cccc(OC)c2)c1 was read as FLuc modulator -7%, ELG1 genotoxic -7%, Rab9 promoter act -2% and NPC1 promoter act -4%.
`Cn1ccs/c1=N\C(=O)Nc1ccccc1` gave FLuc modulator 11µM*, ELG1 genotoxic inconclusive, Rab9 promoter act 3.2µM* and NPC1 promoter act 2.5µM*.
O=C(Nc1ccc(O)cc1C(=O)O)c1cccc(Br)c1 was read as FLuc modulator 21µM*, ELG1 genotoxic -1%, Rab9 promoter act 6%, NPC1 promoter act 2%, Luc counter -1% and SMN2 splice enh -6%.
CCc1nnc(SCC(=O)N(C)c2ccccc2)c2cc3sccc3n12 was read as FLuc modulator -3%.
Screening CCC(=O)c1ccc(OCC(=O)Nc2cccc(S(=O)(=O)N(C)c3ccccc3)c2)cc1 returned FLuc modulator 15µM*, ELG1 genotoxic 1%, Rab9 promoter act -4% and NPC1 promoter act -7%.
